Results: PubChem BioAssay (NCATS)
Records with an inconclusive call do not appear. Active and inactive are the calls of the source. Calls follow the shape of the dose curve; as a rule, active = well fitted curve in the direction sought with a large enough effect; inconclusive = small, poorly fitted or top-dose-only effect, or another doubt; inactive = no such curve, though single readings can be large; an effect the other way counts as inactive or inconclusive. Numbered stars: 1 amine (or outer) side, 2 acyl side, 3 side chain; on linkers, the order of the positions; unused ones are H or OH. Bridge positions count the residues as written; N and C are the ends. Square brackets hold non-standard residues; d marks the D form. Peptide text beside a SMILES is read from it. * marks the point of attachment. ξ: configuration not given here. ΔAla(Z-3-ureido) = NC(=O)N/C=C(\N)C(=O)O; X2 = NC1=NC(O)CC(C(N[*:1])C(=O)[*:2])N1; ξβ3hOrn = NCCCC(N)CC(=O)*; Dap = NC[CH](N)C(=O)O

Tests used:
[1] = S16 Schwann cell PMP22 intronic element firefly luciferase assay (AID 624032); also: nearly all actives have a fitted effect of over 30% in size
Summary of the method: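 Luciferase reporter of PMP22 intronic-element expression in stably transfected S16 rat Schwann cells, read by ONE-Glo luminescence after 24 h compound exposure at 37 C. Activity scaled between DMSO (0%) and positive-control PTC124; concentration-effect curves quality-classified.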

[2] = system: 3D7; assay: qHTS profiling for inhibitors of Plasmodium falciparum proliferation (AID 504749); also: nearly all actives have a fitted effect of over 60% in size; conditions: P. falciparum in erythrocytes, SYBR Green DNA, 72 h; series mostly up to 28.7 µM
Summary of the method: (§1)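 Infected RBCs, 0.3% parasitemia/2.5% Hct final; cpd 72 h, 37 C, 5% CO2; lysis buffer with saponin/triton/SYBR Green I, o/n RT dark; FI 485/535; norm. to artemisinin (0.29 uM) and DMSO.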

[3] = system: AS120; assay: as above; conditions: P. falciparum in erythrocytes, SYBR Green DNA, 72 h; series mostly up to 28.7 µM
Summary of the method: as §1

[4] = system: C2A; assay: as above; conditions: P. falciparum in erythrocytes, SYBR Green DNA, 72 h; series mostly up to 28.7 µM
Summary of the method: as §1

[5] = system: CP211; assay: as above; conditions: P. falciparum in erythrocytes, SYBR Green DNA, 72 h; series mostly up to 28.7 µM
Summary of the method: as §1

[6] = system: CP247; assay: as above; conditions: P. falciparum in erythrocytes, SYBR Green DNA, 72 h; series mostly up to 28.7 µM
Summary of the method: as §1

[7] = system: CP250; assay: as above; conditions: P. falciparum in erythrocytes, SYBR Green DNA, 72 h; series mostly up to 28.7 µM
Summary of the method: as §1

[8] = system: CP256; assay: as above; conditions: P. falciparum in erythrocytes, SYBR Green DNA, 72 h; series mostly up to 28.7 µM
Summary of the method: as §1

[9] = system: CP262; assay: as above; conditions: P. falciparum in erythrocytes, SYBR Green DNA, 72 h; series mostly up to 28.7 µM
Summary of the method: as §1

[10] = system: CP297; assay: as above; conditions: P. falciparum in erythrocytes, SYBR Green DNA, 72 h; series mostly up to 28.7 µM
Summary of the method: as §1

[11] = system: Dd2; assay: as above; conditions: P. falciparum in erythrocytes, SYBR Green DNA, 72 h; series mostly up to 28.7 µM
Summary of the method: as §1

[12] = system: ECU; assay: as above; conditions: P. falciparum in erythrocytes, SYBR Green DNA, 72 h; series mostly up to 28.7 µM
Summary of the method: as §1

[13] = system: GB4; assay: as above; conditions: P. falciparum in erythrocytes, SYBR Green DNA, 72 h; series mostly up to 28.7 µM
Summary of the method: as §1

[14] = system: N140; assay: as above; conditions: P. falciparum in erythrocytes, SYBR Green DNA, 72 h; series mostly up to 28.7 µM
Summary of the method: as §1

[15] = system: P93_24; assay: as above; conditions: P. falciparum in erythrocytes, SYBR Green DNA, 72 h; series mostly up to 28.7 µM
Summary of the method: as §1

[16] = system: PAD; assay: as above; conditions: P. falciparum in erythrocytes, SYBR Green DNA, 72 h; series mostly up to 28.7 µM
Summary of the method: as §1

[17] = system: SC27B; assay: as above; conditions: P. falciparum in erythrocytes, SYBR Green DNA, 72 h; series mostly up to 28.7 µM
Summary of the method: as §1

[18] = system: TAB113; assay: as above; conditions: P. falciparum in erythrocytes, SYBR Green DNA, 72 h; series mostly up to 28.7 µM
Summary of the method: as §1

[19] = system: TAB165; assay: as above; conditions: P. falciparum in erythrocytes, SYBR Green DNA, 72 h; series mostly up to 28.7 µM
Summary of the method: as §1

[20] = system: ATS95; assay: as above; conditions: P. falciparum in erythrocytes, SYBR Green DNA, 72 h; series mostly up to 28.7 µM
Summary of the method: as §1

Measured: Potency

NCCCC(N)CC(=O)NC1CNC(=O)C(C2CC(O)N=C(N)N2)NC(=O)/C(=C/NC(N)=O)NC(=O)C(CO)NC(=O)C(CO)NC1=O (stereo not drawn) (ξβ3hOrn-[Dap]SS[ΔAla(Z-3-ureido)][X2]; lactam 1-C; configuration not given here)
inactive: [1] | [2] | [3] | [4] | [5] | [6] | [7] | [8] | [9] | [10] | [11] | [12] | [13] | [14] | [15] | [16] | [17] | [18] | [19]

COc1ccc(-c2nc3ccc(C4=C(C)CC(=O)NN4)cc3[nH]2)cc1
inactive: [1] | [7] | [9]

CC1(C)C(/C=C/C=C/C=C/C=C2\N(CCCCS(=O)(=O)O)c3ccc4ccccc4c3C2(C)C)=[N+](CCCCS(=O)(=O)[O-])c2ccc3ccccc3c21
inactive: [1] | [3] | [20] | [4] | [5] | [6] | [7] | [8] | [9] | [10] | [11] | [12] | [13] | [14] | [15] | [16] | [17] | [18] | [19]

CCC(Oc1ccccc1)C(=O)NC1C(=O)N2C1SC(C)(C)C2C(=O)O (stereo not given)
inactive: [1] | [2] | [3] | [20] | [4] | [5] | [6] | [7] | [8] | [9] | [10] | [11] | [12] | [13] | [14] | [15] | [16] | [17] | [18] | [19]

CC(C)C(NC(=O)C(CC(=O)O)NC(=O)C(CCCCN)NC(=O)C(N)CCCN=C(N)N)C(=O)NC(Cc1ccc(O)cc1)C(=O)O (stereo not given) (H-RKDVY-OH; configuration not given here)
inactive: [1] | [2] | [3] | [20] | [4] | [5] | [6] | [7] | [8] | [9] | [10] | [11] | [12] | [13] | [14] | [15] | [16] | [17] | [18] | [19]

O=C(O)c1ccccc1-c1c2cc(Br)c(=O)c(Br)c-2oc2c(Br)c(O)c(Br)cc12
inactive: [1] | [2] | [3] | [20] | [4] | [5] | [6] | [7] | [8] | [9] | [11] | [12] | [13] | [14] | [15] | [16] | [17] | [18] | [19]

C=CC1=C(C(=O)O)N2C(=O)[C@@H](NC(=O)C(N=O)c3csc(N)n3)[C@H]2SC1 (stereo not given in full)
inactive: [1] | [2] | [3] | [20] | [4] | [5] | [6] | [7] | [8] | [9] | [10] | [11] | [12] | [13] | [14] | [15] | [16] | [17] | [18] | [19]

CNCC(=O)NC(CCCN=C(N)N)C(=O)NC(C(=O)NC(Cc1ccc(O)cc1)C(=O)NC(C(=O)NC(Cc1cnc[nH]1)C(=O)N1CCCC1C(=O)NC(C)C(=O)O)C(C)C)C(C)C (stereo not given)
inactive: [1] | [2] | [3] | [20] | [4] | [5] | [6] | [7] | [8] | [9] | [10] | [11] | [12] | [13] | [14] | [15] | [16] | [17] | [18] | [19]
